Experiment [1] in a line: compounds binding Alexa647 anti-His antibody – biochemical, small-molecule microarray, 635 nm fluorescence, artefact control for SMM control protein annotation, primary screen (AID 1128).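 Also: score merges feature fluorescence with signal-to-noise for each printed compound spot.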 Conditions: higher = more signal.
Experiment [2] relates to Human papillomavirus type 1a E7 protein (residues 1-88). The experiment is described as follows: HPV1a E7 small-molecule binders, primary screen, biochemical, small-molecule microarray, residues 1-88, 635 nm (AID 1129). Conditions: small-molecule microarray binding, fluorescence 635 nm; higher = more signal.
The target of experiment [3] is Focal adhesion kinase 1 (Homo sapiens) (UniProt Q05397). The experiment is described as follows: PTK2 protein binding on printed compound slides – biochemical, small-molecule microarray, 635/667 nm fluorescence, BSA, DTT, primary screen (AID 1130).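 Also: composite of spot emission at 667 nm and signal to noise over triplicate slides.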 Particulars: 635 nm fluorescence, higher = more signal.
The subject of experiment [4] is Fibrinogen (Alexa647-labelled). Description: Alexa647-fibrinogen binding to printed small molecules – biochemical, small-molecule microarray, 635/667 nm fluorescence, artefact control for SMM control-protein annotation, profiling panel (AID 1131).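 Also: z-score merges 667 nm fluorescence with per-spot signal-to-noise over triplicate slides.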 Conditions: fibrinogen-A647 binding fluorescence, higher = more signal.
The target in experiment [5] is Follistatin (Homo sapiens) (UniProt P19883). The experiment is described as follows: FST protein binding to printed compounds – biochemical, small-molecule microarray, 635/667 nm fluorescence, primary screen (AID 1132). Particulars: 635 nm fluorescence, higher = more signal.
Experiment [6] concerns the target Fibroblast growth factor 2 (Homo sapiens) (UniProt P09038). Description: basic fibroblast growth factor binding to printed compounds – biochemical, small-molecule microarray, 635/667 nm fluorescence, primary screen (AID 1133). Particulars: FGF2, fluorescence 635/667, higher = more signal.
The nature of experiment [7]: JC-1 mitochondrial potential readout, lung cancer cells – cell-based, A549, JC-1 fluorescence, basal, 24 h, 100 nL, profiling panel (AID 1138).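 Also: A549 lung adenocarcinoma cells under basal conditions with no added stimulus; test concentration not given here.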 Conditions: higher = more signal.
The subject of a further experiment is Lefty1. The experiment is described as follows: Lefty1 protein binding to printed compounds – biochemical, small-molecule microarray, 635/667 nm fluorescence, primary screen (AID 1139). Conditions: fluorescence 635/667, higher = more signal.
Experiment [8] concerns wheat germ agglutinin (Triticum aestivum), Alexa647-labelled. The experiment is described as follows: Alexa647-WGA lectin binding to printed small molecules – biochemical, small-molecule microarray, 635/667 nm fluorescence, artefact control for SMM control-protein annotation, profiling panel (AID 1140).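 Also: score merges 667 nm feature emission with signal to noise over triplicate slides.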 Conditions: WGA-A647 binding, 635 nm fluorescence, higher = more signal.

Experiment [9] has as its target Luciferin 4-monooxygenase (Photinus pyralis) (UniProt P08659). The experiment is described as follows: inhibition of purified Photinus pyralis luciferase – biochemical, luminescence, purified enzyme, 2006 set, primary screen (AID 1141).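 Also: cell-free assay with purified firefly luciferase at 100 ng per well in PBS; test concentration not given here.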 Conditions: purified firefly luciferase, SteadyGlo luminescence, 30 min; higher = more signal, called active from +8 up or from −8 down.

The subject of experiment [10] is Wnt5a (protein binding on small-molecule microarray). Description: small molecules binding Wnt5a protein – biophysical, small-molecule microarray, 635/667 nm fluorescence, primary screen (AID 1142).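 Also: fluorescence read at 667 nm with signal to noise per printed feature.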 Conditions: 635 nm fluorescence, higher = more signal.
Experiment [11] is described as follows: ATP-based viability of Huh7 replicon cells – cell-based, CellTiter-Glo luminescence, basal, 48 h, cytotoxicity control for HCV replication inhibitor project, primary screen (AID 1143).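 Also: Huh7 hepatoma cells carrying a hepatitis C replication reporter with no stimulus; test concentration not given here.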 Conditions: higher = more signal, called active from +8 up or from −8 down. Background: A replicon is a self-replicating genome or part of one, used to study replication in cells.

A short description of experiment [12]: Pseudomonas biofilm growth suppression – PAO1 strain, BacTiter-Glo luminescence, LB-PBS, primary screen (AID 1144). Conditions: P. aeruginosa PAO1 biofilm, 12 h, higher = more signal.
A short description of experiment [13]: basal CRE-LacZ reporter activity in PC12 – cell-based, unstimulated, primary screen (AID 1145). Particulars: no forskolin, luminescence, 4.5 h, higher = more signal, called active from +8 up or from −8 down.
Experiment [14] can be described thus: forskolin-driven CRE-LacZ activity in PC12 – cell-based, CRE-LacZ reporter, forskolin-stimulated, primary screen (AID 1146).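 Also: PC12 cells with 6xCRE LacZ reporter stimulated by forskolin 10 µM; beta-galactosidase reporter signal reflecting CREB driven transcription.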 Particulars: luminescence, 4.5 h, higher = more signal, called active from +8 up or from −8 down.
Experiment [15] has as its target Streptavidin (Streptomyces avidinii) (UniProt P22629). Description: compounds binding control protein streptavidin – biophysical, small-molecule microarray, 635/667 nm fluorescence, artefact control for SMM compound annotation, primary screen (AID 1147).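 Also: signal reflects streptavidin binding to arrayed compounds as a control protein.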 Conditions: higher = more signal.
The nature of experiment [16]: probe aInhba binding on compound microarray – biochemical, small-molecule microarray, 635/667 nm fluorescence, primary screen (AID 1148).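 Also: score merges 667nm spot fluorescence with signal-to-noise for antibody binding to printed compounds.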 Particulars: higher = more signal.
Experiment [17] deals with Torsin-1A (Homo sapiens) (UniProt O14656). The experiment is described as follows: TOR1A wild-type binding on microarray – cell lysate, small-molecule microarray, lysate, 635/667 nm, primary screen (AID 1149). Particulars: COS7 hTOR1A-WT lysate, 635 nm fluorescence, higher = more signal.
The target is the same in experiment [18]. The experiment is described as follows: torsin A mutant lysate binding on microarrays – cell lysate, small-molecule microarray, COS7 lysate, 635/667 nm fluorescence, primary screen (AID 1150).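 Also: score pools 667 nm emission and signal to noise measuring lysate protein binding.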 Particulars: COS7 hTOR1A mutant lysate, 635 nm fluorescence, higher = more signal.
Experiment [19] has as its system Sonic hedgehog protein (Shh). Description: Sonic hedgehog microarray binding compounds – biochemical, small-molecule microarray, 635/667 nm fluorescence, primary screen (AID 1151).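 Also: Shh protein binding to compounds spotted on small-molecule microarray slides; score combines spot fluorescence intensity with signal-to-noise across triplicate slides.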 Particulars: 635 nm fluorescence, higher = more signal.

Active and inactive are the calls of the source. Unless noted, no rule for the calls is given here.

Chain of Follistatin (Homo sapiens) (P19883 whole entry, looked up): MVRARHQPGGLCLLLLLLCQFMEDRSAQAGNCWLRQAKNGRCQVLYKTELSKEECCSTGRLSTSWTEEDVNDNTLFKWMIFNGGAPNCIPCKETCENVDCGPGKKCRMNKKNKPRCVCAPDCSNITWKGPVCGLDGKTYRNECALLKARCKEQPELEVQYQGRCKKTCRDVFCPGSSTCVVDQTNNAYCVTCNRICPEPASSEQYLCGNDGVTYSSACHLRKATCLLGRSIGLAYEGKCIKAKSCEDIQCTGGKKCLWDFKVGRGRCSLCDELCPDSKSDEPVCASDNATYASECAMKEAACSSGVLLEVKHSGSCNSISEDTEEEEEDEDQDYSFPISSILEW
Chain of Fibroblast growth factor 2 (Homo sapiens) (P09038 whole entry, looked up): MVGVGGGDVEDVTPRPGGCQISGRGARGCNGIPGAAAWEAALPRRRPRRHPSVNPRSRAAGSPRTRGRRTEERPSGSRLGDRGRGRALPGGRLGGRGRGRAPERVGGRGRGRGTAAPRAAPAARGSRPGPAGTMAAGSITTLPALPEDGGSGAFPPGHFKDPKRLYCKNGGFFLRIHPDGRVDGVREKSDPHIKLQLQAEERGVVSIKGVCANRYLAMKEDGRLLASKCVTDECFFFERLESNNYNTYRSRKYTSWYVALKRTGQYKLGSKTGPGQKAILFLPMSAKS
Chain of Focal adhesion kinase 1 (Homo sapiens) (Q05397 whole entry, looked up): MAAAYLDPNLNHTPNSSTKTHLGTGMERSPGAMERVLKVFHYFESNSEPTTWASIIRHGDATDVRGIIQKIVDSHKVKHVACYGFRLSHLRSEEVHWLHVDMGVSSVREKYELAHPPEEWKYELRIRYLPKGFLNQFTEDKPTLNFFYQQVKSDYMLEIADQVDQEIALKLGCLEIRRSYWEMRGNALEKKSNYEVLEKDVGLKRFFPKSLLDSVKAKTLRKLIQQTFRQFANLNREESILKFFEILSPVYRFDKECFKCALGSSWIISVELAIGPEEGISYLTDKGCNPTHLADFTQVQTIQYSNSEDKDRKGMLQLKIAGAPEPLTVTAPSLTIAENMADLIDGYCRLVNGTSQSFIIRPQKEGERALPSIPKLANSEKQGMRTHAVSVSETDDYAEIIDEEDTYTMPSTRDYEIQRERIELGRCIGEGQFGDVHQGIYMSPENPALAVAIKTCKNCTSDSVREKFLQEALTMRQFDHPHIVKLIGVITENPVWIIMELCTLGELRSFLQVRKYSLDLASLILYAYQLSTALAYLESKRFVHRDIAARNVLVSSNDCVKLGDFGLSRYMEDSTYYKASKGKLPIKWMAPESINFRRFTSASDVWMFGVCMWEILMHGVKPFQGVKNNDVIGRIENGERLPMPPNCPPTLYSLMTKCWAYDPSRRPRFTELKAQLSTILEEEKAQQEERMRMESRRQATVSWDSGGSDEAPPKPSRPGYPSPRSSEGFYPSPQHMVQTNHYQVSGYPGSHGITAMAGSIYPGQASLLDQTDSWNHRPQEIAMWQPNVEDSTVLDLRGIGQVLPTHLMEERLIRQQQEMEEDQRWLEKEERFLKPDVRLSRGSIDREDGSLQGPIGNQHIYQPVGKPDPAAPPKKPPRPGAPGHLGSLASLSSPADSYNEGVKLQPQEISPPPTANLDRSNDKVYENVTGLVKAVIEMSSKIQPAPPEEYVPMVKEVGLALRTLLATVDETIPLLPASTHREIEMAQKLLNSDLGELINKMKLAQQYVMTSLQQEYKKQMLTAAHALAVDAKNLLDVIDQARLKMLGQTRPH
Chain of Luciferin 4-monooxygenase (Photinus pyralis) (P08659 whole entry, looked up): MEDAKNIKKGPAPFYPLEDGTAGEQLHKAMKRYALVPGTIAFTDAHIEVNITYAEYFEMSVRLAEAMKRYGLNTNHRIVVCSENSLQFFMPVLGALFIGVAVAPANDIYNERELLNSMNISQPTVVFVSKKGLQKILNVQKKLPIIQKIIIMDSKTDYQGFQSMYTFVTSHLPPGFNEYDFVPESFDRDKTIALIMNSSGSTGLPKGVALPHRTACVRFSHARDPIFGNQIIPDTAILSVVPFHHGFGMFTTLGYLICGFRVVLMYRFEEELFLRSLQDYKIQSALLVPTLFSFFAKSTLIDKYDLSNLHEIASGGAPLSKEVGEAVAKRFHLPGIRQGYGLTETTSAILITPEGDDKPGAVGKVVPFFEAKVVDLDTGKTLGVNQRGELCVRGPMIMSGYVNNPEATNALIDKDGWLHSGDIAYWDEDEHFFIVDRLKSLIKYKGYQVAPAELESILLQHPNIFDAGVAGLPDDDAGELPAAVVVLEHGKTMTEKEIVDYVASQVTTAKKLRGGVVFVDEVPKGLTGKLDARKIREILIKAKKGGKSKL
Chain of Streptavidin (Streptomyces avidinii) (P22629 whole entry, looked up): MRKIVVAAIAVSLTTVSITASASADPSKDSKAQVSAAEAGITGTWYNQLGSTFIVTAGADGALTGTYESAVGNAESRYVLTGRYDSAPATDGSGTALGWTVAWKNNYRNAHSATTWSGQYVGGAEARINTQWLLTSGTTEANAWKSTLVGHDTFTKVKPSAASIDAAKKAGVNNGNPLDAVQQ
Chain of Torsin-1A (Homo sapiens) (O14656 whole entry, looked up): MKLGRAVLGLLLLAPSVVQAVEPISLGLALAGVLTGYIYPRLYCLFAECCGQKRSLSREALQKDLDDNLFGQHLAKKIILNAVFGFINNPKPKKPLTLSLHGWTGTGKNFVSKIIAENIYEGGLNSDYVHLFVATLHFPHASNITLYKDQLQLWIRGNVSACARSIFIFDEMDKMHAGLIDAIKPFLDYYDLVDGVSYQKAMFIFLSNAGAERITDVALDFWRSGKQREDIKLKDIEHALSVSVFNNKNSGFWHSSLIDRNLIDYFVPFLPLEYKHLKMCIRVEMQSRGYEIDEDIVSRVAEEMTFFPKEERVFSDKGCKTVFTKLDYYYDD

In the case of `C=C(COC)/C(=C/C[C@H](OC(=O)c1ccncc1)c1ccccc1OCCO)c1cnc2ccccc2c1`, the composite z-score amounted to 0.717 in experiment [1]; 1.23 in experiment [2]; 0.241 in experiment [3]; 1.01 in [4]; 1.4 in experiment [5]; 1.35 in experiment [6]. In addition, the composite z-score in the experiment on Lefty1 amounted to 1.5; in experiment [8] it was 1.04; in experiment [10], 0.488; in experiment [15] it was 0.294; in experiment [16], 0.156; with Torsin-1A (Homo sapiens) [17] it was 1.57. For the same compound, the composite z-score in the experiment with Torsin-1A (Homo sapiens) [18] was found to be 1.42; in experiment [19], 2.22. Besides, the z-score is 0.662 in [7]; -0.212 (inactive) in [9]; -0.854 (inactive) in experiment [11]; -1.13 (inactive) in experiment [12]; 3.24 (inactive) in [13]; 1.42 (inactive) in experiment [14].

In the case of `[N-]=[N+]=Nc1ccccc1[C@H]1OC(c2ccc(OCCCO)cc2)=N[C@@]1(CCS(=O)(=O)c1ccccc1)C(=O)NCCN1CCOCC1`, the composite z-score in experiment [1] worked out at 1.51; in experiment [2], 1.26; in experiment [3] it was 0.56; in experiment [4], 0.938; in experiment [5] it was 1.34; in experiment [6], 0.471. Moreover, the composite z-score in the experiment with Lefty1 worked out at 0.619; in experiment [8] it was 0.821; in [10], 1.11; in [15] it was 0.866; in experiment [16], 0.283; with Torsin-1A (Homo sapiens) [17] it was 0.484. Moreover, the composite z-score in the experiment with Torsin-1A (Homo sapiens) [18] was 1.47; in experiment [19], 0.273. The z-score in [7] was 0.162; in [9], -6.93 (inactive); in experiment [11] it was -1.14 (inactive); in [12] it was 1.38 (inactive); in experiment [13], -0.45 (inactive); in [14], -0.5 (inactive).

For the compound `COc1ccc([Si](C)(C)[C@@H]2[C@@H](CC(=O)N3Cc4ccccc4C[C@H]3CO)O[C@]3(C(=O)N(C)c4ccccc43)[C@H]2C)cc1`, the composite z-score in experiment [1] is 1.94; in [2], 1.17; in experiment [3], 0.0712; in experiment [4] it was 0.855; in experiment [5] it was 1.52; in experiment [6], 1.68. In addition, the composite z-score was 1.57 in the experiment with Lefty1; 1.02 in experiment [8]; 0.269 in [10]; 1.64 in experiment [15]; 0.189 in experiment [16]; 0.783 with Torsin-1A (Homo sapiens) [17]. In addition, the results for the composite z-score (with Torsin-1A (Homo sapiens) [18]; in experiment [19]) were 0.741 and 2.03, respectively. Further, the z-score in experiment [7] was 0.0779; in experiment [9], -0.497 (inactive); in [11], -7.08 (inactive); in [12], -1.58 (inactive); in experiment [13], 10.2 (active); in experiment [14], -1.92 (inactive).

For `O=C1OCC=C[C@H]2OC34C=CCN(Cc5ccccc5)C(=O)[C@H]3N(CCCCCCO)C(=O)[C@@H]4[C@@H]12` (stereo not given in full), the composite z-score in experiment [1] is 1.29; in experiment [2], -0.0134; in experiment [3], 0.879; in [4] it was -1.25; in [5] it was -0.562; in experiment [6] it was -0.292. In addition, the composite z-score in the experiment on Lefty1 was -0.128; in experiment [8] it was 0.206; in experiment [10] it was -0.495; in experiment [15] it was -0.447; in experiment [16] it was -0.238; with Torsin-1A (Homo sapiens) [17] it was 1.6. Besides, the composite z-score with Torsin-1A (Homo sapiens) [18] is 1.29; in [19], -0.289. Moreover, the z-score was 0.0814 in experiment [7]; -3.54 (inactive) in [9]; -0.203 (inactive) in experiment [11]; -0.955 (inactive) in [12]; -1.18 (inactive) in experiment [13]; -0.185 (inactive) in experiment [14].

In the case of `CCOC(=O)[C@H]1[C@@H]2C(=O)N3CCC[C@H]3[C@H](O[Si](C(C)C)(C(C)C)C(C)C)[C@H]2C=C2CCN(S(=O)(=O)c3ccc(C)cc3)C[C@H]21`, the composite z-score in experiment [1] was 0.173; in [2] it was 0.837; in [3], -0.268; in experiment [4], 0.938; in experiment [5] it was 0.727; in [6], 0.143. Besides, the composite z-score with Lefty1 is 0.672; in experiment [8], 0.255; in experiment [10] it was 0.0328; in experiment [15], 1.03; in experiment [16], -0.0468; with Torsin-1A (Homo sapiens) [17], 0.353. The composite z-score with Torsin-1A (Homo sapiens) [18] was 0.163; in experiment [19] it was 1.58. For the same compound, the z-score is 1.8 in experiment [7]; -0.404 (inactive) in experiment [9]; -5.75 (inactive) in experiment [11]; 0.426 (inactive) in experiment [12]; 0.673 (inactive) in [13]; 0.986 (inactive) in experiment [14].

For the origin of these results see PubChem BioAssay.
